# Laboratory results taken from PubChem BioAssay AID624202 (National Center for Advancing Translational Sciences (NCATS), 2012).
# About 4,000 (1.1%) of roughly 380,000 compounds were called active. Inconclusive results (about 3%) are left out. Only a selection was taken, and actives are over-represented in it overall. Unmarked numbers belong to inactive results. Calls come from the whole dose curve; as a rule, active = well fitted activation curve with a large enough effect; inconclusive = small, poorly fitted or top-dose-only effect; inactive = no such curve, though single readings can be large or run the other way.
# Assay: qHTS Assay to Identify Small Molecule Activators of BRCA1 Expression; note: nearly all actives have a fitted effect of over 80% in size
# Conditions: MCF7-BRCA1-FFLuc reporter, luminescence, 48 h; series mostly up to 46.1 µM; activation: at the top concentration
# In short: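 Compounds are tested at multiple concentrations on MCF7 BRCA1-luciferase reporter cells seeded at 2000 per well; after 48 h, a single luminescence end-point is taken and curves fitted to the normalized data.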
# Potency is the fitted concentration of half-maximal effect.
Structure (SMILES),Potency,activation
COc1ccc(-c2csc(Nc3cccc(C)n3)n2)cc1OC,2.82 µM (active),–
CCN(CC)S(=O)(=O)c1ccc(C(=O)N=c2sc3cccc(OC)c3n2C)cc1,–,1.52%
C[C@H](NC(=O)c1ccccc1)C(=O)OCC(=O)c1c[nH]c2ccccc12,–,-34.3%
CC(C)N(Cc1nnc(-c2ccc(Cl)cc2)o1)C(=O)C1=COCCO1,–,27%
O=C(Nc1ccc([N+](=O)[O-])cc1)OCCc1ccccn1,2.82 µM (active),–
COCc1nc2ccccc2n1Cc1ccccc1Br,–,-0.381%
O=C(NCCCc1ccccc1)C(=O)c1c[nH]c2ccccc12,–,61.3%
Cc1oc2ncn(CC(C)C)c(=O)c2c1C(=O)N1CCN(c2ccccc2F)CC1,–,0%
CC1CCN(C(=S)c2ccc(-c3ccc(Cl)cc3Cl)o2)CC1,–,71.8%
Cc1ccc(NC(=O)C(c2ccccc2)N2CCN(C(=O)c3ccco3)CC2)cc1 (stereo not drawn),–,4.49%
CC(C)CC(CC(C)C)=NNC(=O)c1ccc(CSc2nncn2C)cc1,–,3.02%
COc1cccc(C(O)Cc2nc3ccccc3n2C)c1OC (stereo not drawn),–,43%
CC(=O)c1ccc[n+](C(C)CCC(C)[n+]2cccc(C(C)=O)c2)c1 (stereo not drawn),–,16.4%
CN(C)c1ccc(N/C=C/C(=O)C(F)(F)F)cc1,–,17.9%
Cc1ccc(C=O)cc1Cl,–,18.6%
CC(=O)c1cc2c(cc1N)OCO2,–,16.3%
CCOc1ccc(CCNC(=O)c2c(C)oc3ncn(C)c(=O)c23)cc1,–,3.41%
O=C(CSc1nc2ccccc2o1)N1CCN(c2ccccc2)CC1,–,-2.33%
O=C(Nc1ccc2c(c1)OCCO2)C(C1CC1)N1CCC(Cc2ccccc2)CC1 (stereo not drawn),–,-7.79%
Cc1ccc(NC(=S)NC(NC(=O)Cc2cccc3ccccc23)C(Cl)(Cl)Cl)cc1 (stereo not drawn),–,-17%
O=C(OCc1ccc(-c2ccccc2)cc1)c1cccc(O)c1,–,83.1%
O=C(COC(=O)Cc1ccc(Cl)cc1Cl)NCc1ccco1,–,1.86%
O=C(Nc1cccc2cccnc12)c1cccc2c(Br)cccc12,–,-31.4%
Cc1ccc(C(=O)NNC(=O)c2ccc3c(c2)OCCO3)cc1,6.31 µM (active),–
O=C1N=C(N2CCOCC2)S/C1=C\C=C/c1ccccc1,–,"0.869% [at 1.84 µM, scaled: vehicle 0%, 10 µM genistein 100%]"
CCS(=O)(=O)Nc1cccc(-c2cc(-c3ccccc3)c3cc(C)ccc3n2)c1,–,-71.4%

Structure (SMILES),Potency,activation
O=C(Nc1cccc([N+](=O)[O-])c1)N1CCc2ccccc2C1,10 µM (active),–
Cn1c(SCc2c(F)cccc2Cl)nnc1-c1cnccn1,2.51 µM (active),–
Cc1ccc(Cc2c(-c3ccco3)nc3ccc(Cl)cn23)cc1,–,-32%
CCn1cc2nc(SCc3ccccc3Cl)n(CCc3ccccc3)c(=O)c2n1,–,0%
CCN(CCCNC(=O)c1cc2cc3cc(OC)ccc3nc2s1)c1ccccc1,–,8.15%
CCCCNc1ccc(-c2nc(-c3ccncc3)no2)cc1[N+](=O)[O-],–,8.14%
O=C(NCCC1=CCCCC1)c1ccc2c(c1)N(Cc1ccccc1F)C(=O)c1ccccc1S2(=O)=O,–,-29.5%
CC(C)(C)C(=O)c1cnc(Nc2ccccc2)s1,4.47 µM (active),–
COc1ccc(Nc2nc(NCc3ccco3)nc(N/N=C/c3ccccc3Cl)n2)cc1,–,65.1%
Cc1cc2c(cc1S(=O)(=O)CCC(=O)Nc1ccc(OC(F)(F)F)cc1)OCC(=O)N2,–,6.63%
O=[N+]([O-])c1c(NCCO)cc(Sc2nc3ccccc3s2)c2nonc12,–,-56.6%
COc1ccc(N=Cc2c(O)[nH]c3ccccc23)cc1OC,3.16 µM (active),–
CO[C@H]1O[C@@H]2O[C@@]3(C)CC[C@@H]4[C@@H](C)CC[C@@H]([C@H]1C)[C@@]24OO3,–,-9.91%
CCn1nc(C)c(/C=N/NC(=O)Cc2ccc(Cl)cc2)c1C,7.94 µM (active),–
CN(Cc1ccccc1)c1ccc(/C=C/c2ccnc3ccccc23)cc1,–,-21.5%
Cc1sc(NC(=O)C2=COCCO2)c(C#N)c1C,12.6 µM (active),–
COc1cccc(CNC(=O)c2n[nH]c3ccccc23)c1,11.2 µM (active),–
COc1ccc(Cl)cc1N(C)C(=O)c1cc2c(=O)oc3ccc(C)cc3c2s1,–,12.6%
COc1ccc(Cc2n[nH]c(=S)n2NC(=O)Nc2ccc(C)cc2)cc1,12.6 µM (active),–
COc1ccc2oc(-c3ccc(C)c(NC(=O)c4sc5ccccc5c4Cl)c3)nc2c1,–,-5.08%
COc1ccc(Cn2c(C(=O)O)c(CNCCc3cccs3)c3ccc(OC)cc32)cc1,–,0%
COc1cccc(CNC(=O)c2cc(=O)[nH]c3ccc(S(=O)(=O)N4CCCCC4)cc23)c1,–,3.87%
O=C(COc1cccc(-n2cnnn2)c1)NCCC1=CCCCC1,–,-2.75%
CCCc1ccc(OCc2ccc(C(=O)N/N=C/c3cccc([N+](=O)[O-])c3)o2)c(OC)c1,–,-53.3%
COc1ccc(Cc2nc3ccc(C(=O)NCC4CCOCC4)cc3o2)cc1OC,–,-5.09%
CCCCC(CC)CNC(=O)C1CCN(S(=O)(=O)c2cccc3nsnc23)CC1 (stereo not drawn),–,-6.65%

Structure (SMILES),Potency,activation
CCOc1ccc(CCNC(=O)CN(c2ccc(C)cc2)S(=O)(=O)N(C)C)cc1OCC,–,-3.76%
Cc1nonc1C1CCCN1C(=O)c1cc(COc2cccc(C(F)(F)F)c2)on1 (stereo not drawn),–,-1.32%
O=C(OCc1cc(=O)n2nc(C3CC3)sc2n1)c1ccccc1Cl,–,12%
O=C(Cn1c(=O)n(Cc2ccccc2)c(=O)c2sc3ccccc3c21)Nc1ccccc1F,–,1.09%
Cc1ccc(OCCCC(=O)Nc2ccc3c(c2)OCCO3)cc1,–,22.6%
O=C(NCc1cccnc1)c1nc(-c2cccs2)no1,–,-4.18%
O=C(Nc1ccc(Cl)cc1)c1cnn2c1NC(=C1CC1)C=C2C(F)F,–,-8.62%
Cc1ccccc1CSc1nnc(CCCCCNC(=O)OC(C)(C)C)o1,–,-22%
Cc1nc(-c2ccccc2)sc1C(=O)/C=C/N(C)C,11.2 µM (active),–
CC1CN(C(=O)c2cc(COc3c(F)cccc3F)on2)CCN1C (stereo not drawn),–,53.8%
Cn1c(=O)nc2n(-c3ccc(Br)cc3)c3cccc(Cl)c3cc-2c1=O,–,-11.7%
CC(Sc1nncn1C)C(=O)NCCC1=CCCCC1 (stereo not drawn),–,-7.87%
Cc1ccc(-c2nnc3ccc(SCC(N)=O)nn23)cc1,–,19.8%
O=C(CSc1nnc(SCc2ccc(Cl)cc2)s1)N/N=C/c1ccccc1Cl,–,11.2%
CCNC(=O)c1sccc1-n1cccc1,inactive,–
O=C(c1ccco1)N(Cc1cccs1)c1ccc(O)cc1,–,0%
Nc1ccc(N=Nc2ccccc2Cl)c(N)n1,3.55 µM (active),–
Cc1ccc(C)c(C(C)NC(=O)C2CCCO2)c1 (stereo not drawn),–,-7.33%
COc1ccc(-c2cc(-c3ccc(F)cc3)nc3c2COc2ccccc2-3)cc1,–,11.9%
COc1cccc(/C(C)=N/Nc2ncc(Cl)cc2Cl)c1,10 µM (active),–
CC(C)c1ccc(NC(=S)NC2CC3C=CC2C3)cc1 (stereo not drawn),4.47 µM (active),–
O=C(/C=C/c1ccccc1)N1CCN(Cc2cc(=O)n3nc(-c4ccccc4F)sc3n2)CC1,–,0%
O=C(O)/C=C/C(=O)NNc1ccc([N+](=O)[O-])cc1,–,0%
COc1cc(OC)c(C(=S)N2CCCC2)cc1OC,–,-5.45%
COC(=O)c1c(NC(=O)CCCOc2ccccc2)sc2c1CCC(C)C2 (stereo not drawn),–,13.8%
OC(CBr)CN1CCCCC1 (stereo not drawn),–,0%

Structure (SMILES),Potency,activation
CC1CCN(Cc2nc(-c3ccc(Cl)cc3)no2)CC1,8.91 µM (active),–
COc1cc(OC)c(C(=O)NNC(=O)c2ccccc2-n2cccc2)cc1OC,–,-4.17%
CC(=O)c1ccc(NC(=O)c2nc3nc(C)cc(C(F)F)n3n2)cc1,–,21.9%
CCOc1ccc(N(C)S(=O)(=O)c2cc(-c3cnc(C)o3)ccc2OC)cc1,–,-1.24%
Cc1ccc(C)c(NC(=O)c2ccc(OC(=O)c3ccco3)cc2)c1,–,46.3%
CC1(C)Cc2ccccc2-c2c[nH]c(=O)n21,–,7.61%
O=C(Nc1ccccc1)c1ccc2c(c1)OCO2,10 µM (active),–
O=C(Cc1c[nH]c2ccccc12)N/N=C/c1cccc(F)c1,–,-8.13%
NS(=O)(=O)c1ccc(NC(=S)NNC(=O)c2cccs2)cc1,–,0%
CC1=C(C(=O)OCC2CCCCC2)C(c2c(F)cccc2Cl)CC(=O)N1 (stereo not drawn),–,11.3%
CC(C)c1ccc2oc(-c3cc(NC(=O)c4cccs4)ccc3Cl)nc2c1,–,-45.6%
Cc1cccc(NC(=O)N2CCN(C)c3ncccc32)c1C,–,9.79%
COc1ccc(-c2noc(CSc3nc(C)cc(=O)[nH]3)n2)cc1OC,–,6.36%
O=C(Nc1ccc2ccccc2c1)Nc1ccc2snnc2c1,–,-70.4%
O=C(O)c1cccnc1NC1CCCC1,–,0.755%
CCOc1ccc(S(=O)(=O)N(CC(=O)NCCSCc2ccc(C)cc2)c2ccccc2)cc1,–,19.9%
COc1ccccc1Nc1ncc(C(C)=O)c(C)n1,10 µM (active),–
CCOC(=O)c1cc(OC(=O)c2ccccc2Cl)n(-c2ccccc2)n1,–,3.87%
COc1ccc(Nc2ncc(C(=O)Nc3cc(C)ccc3OC)c3ccccc23)cc1,–,-69.1%
C=COC(=O)N1CCN(/[N+]([O-])=N/Oc2ccc([N+](=O)[O-])cc2[N+](=O)[O-])CC1,–,-34.6%
Cc1ccc(C(=O)OC(C)CN2CCOCC2)cc1 (stereo not drawn),–,34.5%
Cc1cccc(C(=O)OC(C)CN2CCN(C)CC2)c1 (stereo not drawn),8.91 µM (active),–
Cn1c(CCN2CCCCCC2)nc2cc(NC(=O)Nc3ccccc3)ccc21,7.94 µM (active),–
Cn1c(=O)cc(OCC(=O)N2CCN(c3ccccc3)CC2)c2ccccc21,–,0.73%
COc1ccc(N2C(=O)CSC23C(=O)N(Cc2cccc(F)c2)c2ccccc23)cc1Cl (stereo not drawn),–,-50.1%
